Only some compounds are listed: those with a hit (about 3.3% of all), similar ones and a draw of the others.
MBD2 inh = MBD2-methylated oligo binding inhibition; Q9UBB5; TR-FRET, MBD2 binding to methylated oligonucleotide; inhibition, % at 4.4 µM; 0.31% of 370,000 active; in the data active means inhibition above about 13%
PfGluPho inh = PfG6PD (Plasmodium falciparum) enzyme inhibition | inhibition, % at 20 µM | PfGluPho enzyme, NADPH resazurin-diaphorase fluorescence | AID 504690 | 0.78% of 350,000 active;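 active means inhibition reaching at least a set limit at 20 µM in the primary screen, cut at about 59% in these data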;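 further: 0% = DMSO wells with substrate and 100% = DMSO wells lacking glucose-6-phosphate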
UHRF1 binding = human UHRF1 methylated DNA binding inhibitors | inhibition, % at 4.4 µM | AID 687016 | UHRF1 binding to methylated oligo, TR-FRET | Q96T88 | 0.75% of 370,000 active; in the data active means inhibition above about 21%;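 further: UHRF1 SRA domain binding a hemimethylated CpG hairpin DNA probe; 0% = median of test compound wells and 100% = reference inhibitor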
M18AAP inhibitor = PfM18AAP enzyme inhibition; 1.2% of 290,000 active; AID 1822; inhibition, % at 7.35 µM; recombinant PfM18AAP, H-Glu-NHMec fluorogenic cleavage;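 active means inhibition above the campaign mean inhibition over all tested compounds plus 3 SD, cut at about 28% in these data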;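 further: 0% = plate median of test compound wells and 100% = 2 mM ZnCl2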
PRMT1 FP inh = inhibitors of human PRMT1. AID 652257. recombinant PRMT1, activity-based probe fluorescence polarization. inhibition, % at 2.79 µM. 1.3% of 370,000 active. Q99873;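 active means inhibition above about 21% made by adding two undisclosed values, limit read from the data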
Starred values were filed as active, the others as inactive; . = no result shown.

SMILES | MBD2 inh | PfGluPho inh | UHRF1 binding | M18AAP inhibitor | PRMT1 FP inh
C/C(=N\NC(=O)c1sccc1-n1cccc1)c1cccs1 | 2 | 23 | 41* | 7 | 3
CNc1ccc(Br)cc(C(=O)/C=C/c2cccc(OC)c2)c1=O | -3 | 39 | -2 | 18 | 27*
CCOC(=O)C(Cc1ccc(OC)c([N+](=O)[O-])c1)NC(=O)CCC(=O)Nc1ccc(OC)cc1 (stereo not drawn) | -6 | -1 | 28* | -3 | 0
CC(OC(=O)c1nc(Cl)ccc1Cl)C(=O)c1ccccc1 (stereo not drawn) | -1 | 1 | 5 | . | -5
COc1ccc(N=C2NC(=O)/C(=C\C=C\c3ccco3)S2)cc1 | 7 | 18 | 4 | 10 | 20
N[C@H](C(=O)N[C@@H](Cc1ccccc1)C(=O)N1CCC2CCN(S(=O)(=O)c3ccccc3)CC21)c1ccccc1 (stereo partly drawn) | 0 | . | 3 | . | 0
O=C1c2cccc3c([N+](=O)[O-])ccc(c23)C(=O)N1Cc1cccnc1 | -6 | 49 | -5 | 15 | 21*
O=C(Nc1ccc(S(=O)(=O)Nc2ncccn2)cc1)C1=COCCO1 | -6 | 16 | -2 | . | 22*
CC(C)NC(=O)C1(C)Cc2c(-c3cccc(C(F)(F)F)c3)ccnc2O1 (stereo not drawn) | -8 | . | 38* | . | -4
Nc1ccc2nc(CCc3ccccc3)[nH]c2c1 | 3 | 31 | -1 | 4 | 0
O=C(COc1ccc(F)cc1)Nc1nc(-c2ccccn2)cs1 | -2 | 24 | -5 | . | 2
O=C(CNc1ccc2c(c1)OCO2)N/N=C\c1ccccc1Cl | 5 | 38 | -1 | 19 | 22*
C[C@H]1COc2cc(N3CC[C@H](O)C3)ccc2S(=O)(=O)N1 | 2 | . | 62* | . | 7
O=C1NN(c2ccc(F)c(Cl)c2)C(=O)/C1=C\c1cccc(OC(=O)c2cccs2)c1 | -6 | 0 | -3 | -23 | 24*
CCc1c(C)nc2ccc(Br)cc2c1SCCC#N | -2 | 21 | 2 | -12 | 3
CCCCNC(=O)C[C@@H]1C(=O)N2CCCC3=C2[C@@]1(C(=O)OC)CCCC3 | -2 | . | -1 | . | 3
Nc1[nH]c(C(=O)c2ccc(Br)cc2)c(-c2ccc3ccccc3c2)c1C(=O)NCCc1c[nH]c2ccccc12 | 1 | . | 1 | . | 2
COc1ccc(NC(=S)NNc2ccc(C(=O)O)cc2)cc1 | 1 | 14 | -2 | 26 | 21*
S=C(NCc1ccccn1)Nc1cccc(Cl)c1 | -1 | 1 | -4 | 30* | 2
CCCOc1ccc(-c2c(C(=O)N/N=C/c3ccc(C)cc3)nnn2-c2nonc2N)cc1 | 2 | 8 | -3 | 0 | -1
CC(CNC1CCCCC1)OC(=O)c1ccc([N+](=O)[O-])cc1 (stereo not drawn) | -3 | -4 | -2 | . | -1
O=C(CCC1CCN(C(=O)c2cncs2)CC1)Nc1ccccc1 | -2 | -1 | -2 | -4 | 1
CCOC(=O)[C@]12CCCC3=C1N(CCC3)C(=O)[C@@H](CC(=O)NCc1ccc(OC)c(OC)c1)C2 | 3 | . | 3 | . | -3
CCCCNC(=O)Nc1cc(C)on1 | 1 | 2 | 0 | -9 | 2
O=C(CCc1ccccc1)N[C@@H]1c2ccccc2CC[C@H]1OCc1ccccc1 | 5 | 3 | 23* | . | 1
SMILES | MBD2 inh | PfGluPho inh | UHRF1 binding | M18AAP inhibitor | PRMT1 FP inh
Cc1cc(=O)n2[nH]cc(C(=O)O)c2n1 | -5 | -2 | -5 | 29* | -1
Cc1csc(NC(=O)c2cccnc2Cl)n1 | -3 | -1 | 12 | . | 3
Cc1ccc2cc(C(c3nnnn3C(C)(C)C)N3CCCCCC3)c(=O)[nH]c2c1 (stereo not drawn) | . | -2 | . | 12 | .
COc1ccc(S(=O)(=O)N=Nc2c(O)[nH]c3ccccc23)cc1 | 13* | -44 | 46* | 4 | 9
Cc1ccc(S(=O)(=O)N(C)C[C@@H]2Oc3ncc(C#CCC(C)C)cc3C(=O)N([C@H](C)CO)C[C@H]2C)cc1 | 8 | 50 | 23* | . | 1
CCOC(=O)c1ccc(NC(=S)N2CCC(O)CC2)cc1 | 9 | 21 | 7 | 0 | 8
O=C(c1nc2ccc(Cl)cn2c1CN1CCCC1)N1CCc2ccccc2C1 | 9 | 8 | 1 | 5 | 24*
CCCC1CCC2(CCC(=O)N2CCOC)CC1 (stereo not drawn) | 3 | . | 0 | . | 0
O=C1c2cccc(O)c2C(=O)c2c(O)cccc21 | . | . | . | 18 | .

Bioassay records from PubChem.
